Data on four compounds can be found in PubChem BioAssay (EPA / NIEHS).

Experiment [1] concerns the target Paired box protein Pax-6 (Homo sapiens) (UniProt P26367). In words: ATG_Pax6_CIS: Attagene CIS-FACTORIAL HepG2 Assay for human Paired Box 6 (PAX6) (AID 2282956). Particulars: HepG2 CIS-FACTORIAL PAX6 reporter transcription, RNA readout; actives raise or lower the signal. The procedure, abridged:
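Fluorescent RT-PCR products separated by capillary electrophoresis report PAX6-linked promoter mRNA in HepG2 cells 24 h post-dose. Curves fitted bidirectionally, DMSO as negative control.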

Experiment [2] in a line: ATG_PXRE_CIS: Attagene CIS-FACTORIAL HepG2 Assay for human Pregnane X Receptor Element (PXRE) (AID 2282957). As to conditions: HepG2 Attagene CIS-FACTORIAL PXRE reporter, mRNA; actives raise or lower the signal. The procedure, abridged: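 Reporter transcripts under endogenous PXR-responsive cis-regulation quantified from total RNA of transfected HepG2 cells 24 h post-dosing, via RT-PCR with fluorescent primer extension and capillary electrophoresis. Gain or loss of signal fitted against DMSO baseline.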

Experiment [3] can be described thus: ATG_PPRE_CIS: Attagene CIS-FACTORIAL HepG2 Assay for human Peroxisome Proliferator-activated Response Element (PPRE) (AID 2282958). Particulars: HepG2 PPRE cis-element reporter, Attagene transcription factor profiling; actives raise or lower the signal. Summed up:
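HepG2 cells transiently transfected with multiplexed cis-element reporter units measure endogenous transcription factor activity. After 24 h compound exposure, reporter mRNA is quantified by RT-PCR, 6-FAM labeling, HpaI digestion and capillary electrophoresis; bidirectional fits are made against DMSO baseline.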

Experiment [4] in a line: ATG_RORE_CIS: Attagene CIS-FACTORIAL HepG2 Assay for human RAR-related Orphan Receptor Element (RORE) (AID 2282959). As to conditions: HepG2 Attagene cis-factorial RORE reporter, mRNA; actives raise or lower the signal. Summed up: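 HepG2 cells transiently transfected with multiple cis-element reporter transcription units, exposed to chemical for 24 h. Reporter mRNA quantified by RT-PCR, 6-FAM primer-extension labeling, HpaI digestion and capillary electrophoresis; bidirectional fit versus DMSO baseline.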

Experiment [5] in a line: ATG_Sox_CIS: Attagene CIS-FACTORIAL HepG2 Assay for human SRY-box transcription factor (SOX) (AID 2282960). Particulars: HepG2 Attagene cis-factorial SOX reporter, mRNA; actives raise or lower the signal. Summed up: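 HepG2 cells transiently transfected with cis-element-driven multiple reporter transcription units, dosed 24 h; reporter mRNA measured by RT-PCR, FAM labelling, HpaI digestion and capillary electrophoresis. Bidirectional fit versus DMSO baseline.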

For experiment [6], the target named is Transcription factor Sp1 (Homo sapiens) (UniProt P08047). The experiment in a line: ATG_Sp1_CIS: Attagene CIS-FACTORIAL HepG2 Assay for human Specificity Protein 1 (Sp1) (AID 2282961). Particulars: HepG2 Sp1 cis-reporter transcription, actives raise or lower the signal. The procedure, abridged: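 HepG2 cells transiently transfected with multiple reporter transcription units driven by cis-regulatory elements; Sp1-responsive reporter mRNA measured 24 h after dosing by RT-PCR and capillary electrophoresis fluorescence, fitted bidirectionally against DMSO baseline.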

Experiment [7] can be described thus: ATG_SREBP_CIS: Attagene CIS-FACTORIAL HepG2 Assay for human Sterol Regulatory Element Binding (SREBP) (AID 2282962). Particulars: HepG2 Attagene cis-factorial SREBP reporter, mRNA; actives raise or lower the signal. Summed up:
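Endogenous factor activity is measured in HepG2 through multiplexed reporter units under cis-element control. Following a 24 h incubation, reporter transcripts are reverse-transcribed, PCR-amplified and sized by capillary electrophoresis; activity is fitted in both directions relative to DMSO.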

Experiment [8] addresses Signal transducer and activator of transcription 3 (Homo sapiens) (UniProt P40763). In words: ATG_STAT3_CIS: Attagene CIS-FACTORIAL HepG2 Assay for human Signal Transducer and Activator of Transcription 3 (STAT3) (AID 2282963). As to conditions: HepG2, Attagene cis-factorial STAT3 reporter transcription; actives raise or lower the signal. The procedure, abridged: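 Uses human liver HepG2 transiently carrying cis-regulated reporter transcription units. Following 24 h dosing, reporter mRNA induction was detected by RT-PCR and capillary electrophoresis, analysed bidirectionally versus DMSO.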

Experiment [9] in a line: ATG_TA_CIS: Attagene CIS-FACTORIAL HepG2 Assay for human TA Basal Promoter (AID 2282964). As to conditions: HepG2 Attagene CIS-factorial TA basal promoter reporter; actives raise or lower the signal. Summed up: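 Cis-factorial format in HepG2: reporters report endogenous factors, not chimeric Gal4 fusions. After 24 h treatment, reporter transcripts were measured by RT-PCR-capillary electrophoresis fluorescence, analysed bidirectionally versus DMSO.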

A short description of experiment [10]: ATG_TCF_b_cat_CIS: Attagene CIS-FACTORIAL HepG2 Assay for human T-Cell-Factor with beta-catenin (TCF/b-cat) (AID 2282965). Particulars: HepG2 TCF/beta-catenin cis-reporter transcription, actives raise or lower the signal. The procedure, abridged:
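Using capillary electrophoresis as the read-out, labelled reporter cDNA fragments from transiently transfected HepG2 were sized and quantified. Exposure lasted 24 hours; activity in either direction was referenced to DMSO.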

The nature of experiment [11]: ATG_TAL_CIS: Attagene CIS-FACTORIAL HepG2 Assay for human TAL Basal Promoter (AID 2282966).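 Also: background control endpoint measuring basal TAL promoter reporter mRNA not a specific factor.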 Particulars: HepG2 Attagene cis-factorial TAL promoter reporter; actives raise or lower the signal. Summed up:
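Background-control endpoint: basal TAL promoter reporter transcripts in transiently transfected HepG2, measured 24 h after dosing. Read-out by RT-PCR with fluorescent primer extension and capillary electrophoresis; gain or loss of signal fitted relative to DMSO.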

Experiment [12] can be described thus: ATG_TGFb_CIS: Attagene CIS-FACTORIAL HepG2 Assay for human Transforming Growth Factor (TGF) (AID 2282967). Particulars: HepG2 Attagene CIS TGFb reporter, mRNA transcription; actives raise or lower the signal. Summed up:
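Multiplexed cis-reporter HepG2 system, 24 h treatment; mRNA induction read by fluorescence after RT-PCR and CE; DMSO negative control, bidirectional curve fitting.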

The nature of experiment [13]: ATG_VDRE_CIS: Attagene CIS-FACTORIAL HepG2 Assay for human Vitamin D Receptor Element (VDRE) (AID 2282968). Particulars: HepG2 VDRE cis-reporter transcription, actives raise or lower the signal. Summed up: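 Transfected HepG2 reporter cells, chemical treatment 24 h. RNA isolated, cDNA amplified with reporter-specific primers, products analysed by capillary electrophoresis. Endpoint fitted in both directions versus DMSO.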

Experiment [14] addresses X-box-binding protein 1 (Homo sapiens) (UniProt P17861). The experiment in a line: ATG_Xbp1_CIS: Attagene CIS-FACTORIAL HepG2 Assay for human X-box Binding Protein 1 (XBP1) (AID 2282972). As to conditions: HepG2 XBP1 cis-element reporter, Attagene multiplex; actives raise or lower the signal. Summed up:
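Multiplexed cis-reporter readout in transfected HepG2 liver cells. Exposure lasted 24 hours. Activity in either direction was fitted against DMSO as negative control and baseline.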

Experiment [15] is described as follows: ATG_M_19_TRANS: Attagene TRANS-FACTORIAL HepG2 Assay for M19 Transcription Factor (Internal Marker) (AID 2282974; active = hit-call score of the fitted dose curve at least 0.9, where 1 is the maximum). Particulars: HepG2 Attagene TRANS-FACTORIAL M19 internal marker reporter. The procedure, abridged:
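HepG2 cells transiently transfected with multiple GAL4-UAS reporter transcription units were exposed to chemicals for 24 h. Reporter mRNA was read by RT-PCR, 6-FAM primer extension, HpaI digestion and capillary electrophoresis; gain of signal fitted relative to DMSO.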

A short description of experiment [16]: ATG_GAL4_TRANS: Attagene TRANS-FACTORIAL HepG2 Assay for GAL4 (Internal Marker) (AID 2282976; active = hit-call score of the fitted dose curve at least 0.9, where 1 is the maximum). Particulars: HepG2 Attagene TRANS GAL4 internal marker reporter. The procedure, abridged: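 In transfected human HepG2 liver cells dosed 24 h, GAL4 reporter mRNA serves as a baseline marker. Detection by RT-PCR with fluorescent capillary electrophoresis, activity fitted upward relative to DMSO.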

The target in experiment [17] is Nuclear receptor subfamily 1 group I member 3 (Homo sapiens) (UniProt Q14994). The experiment in a line: ATG_CAR_TRANS: Attagene TRANS-FACTORIAL HepG2 Assay for human Constitutive Androstane Receptor (CAR) (AID 2282969; active = hit-call score of the fitted dose curve at least 0.9, where 1 is the maximum;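 also: activators raise reporter mRNA above DMSO so AC50 marks induction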). As to conditions: HepG2 Attagene TRANS-FACTORIAL CAR reporter. Summed up: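 Steps: transient transfection of HepG2 with multiple GAL4-UAS reporter units; 24 h compound incubation; RNA isolation, RT-PCR, 6-FAM primer extension, HpaI digest; capillary electrophoresis. Gain-of-signal relative to DMSO negative control.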

The target in experiment [18] is Estrogen receptor (Homo sapiens) (UniProt P03372). In words: ATG_ERa_TRANS: Attagene TRANS-FACTORIAL HepG2 Assay for human Estrogen Receptor alpha (ERa) (AID 2282970; active = hit-call score of the fitted dose curve at least 0.9, where 1 is the maximum). Particulars: HepG2 Attagene TRANS ERa GAL4 reporter, mRNA. Summed up: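 Reporter transcripts were measured 24 h after dosing by RT-PCR with fluorescent primer extension and capillary electrophoresis. The system is transiently transfected HepG2 expressing exogenous NR-Gal4 chimeras driving GAL4-UAS reporters; DMSO is the baseline.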

Experiment [19] has as its target Steroid hormone receptor ERR1 (Homo sapiens) (UniProt P11474). The experiment in a line: ATG_ERRa_TRANS: Attagene TRANS-FACTORIAL HepG2 Assay for human Estrogen-Related Receptor alpha (ERRa) (AID 2282971; active = hit-call score of the fitted dose curve at least 0.9, where 1 is the maximum). As to conditions: HepG2 Attagene TRANS reporter, ERRa transactivation. Summed up: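 Reporter transcripts from ERRa-Gal4 chimera activity measured in transiently transfected human HepG2 cells 24 hours after dosing, using RT-PCR with 6-FAM primer extension, HpaI digestion and capillary electrophoresis; DMSO is baseline.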

Experiment [20] deals with Estrogen-related receptor gamma (Homo sapiens) (UniProt P62508). The experiment in a line: ATG_ERRg_TRANS: Attagene TRANS-FACTORIAL HepG2 Assay for human Estrogen-Related Receptor gamma (ERRg) (AID 2282977; active = hit-call score of the fitted dose curve at least 0.9, where 1 is the maximum;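 also: hits increase reporter signal over DMSO so potencies reflect activators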). Particulars: HepG2 Attagene TRANS reporter, ERRg transactivation. The procedure, abridged:
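Exogenous NR-Gal4 chimera activity was assessed in HepG2 cells bearing transfected GAL4-UAS reporters. After 24 h dosing, total RNA underwent RT-PCR, fluorescent primer extension and HpaI digestion before capillary electrophoresis, with gain of signal scored against DMSO.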

Results filed as inconclusive are left out. Active and inactive are the calls of the source. The calls were made as follows, unless noted: active = hit-call score of the fitted dose curve at least 0.9, where 1 is the maximum; inactive = score below 0.9.

Chain of Signal transducer and activator of transcription 3 (Homo sapiens) (P40763 whole entry, looked up): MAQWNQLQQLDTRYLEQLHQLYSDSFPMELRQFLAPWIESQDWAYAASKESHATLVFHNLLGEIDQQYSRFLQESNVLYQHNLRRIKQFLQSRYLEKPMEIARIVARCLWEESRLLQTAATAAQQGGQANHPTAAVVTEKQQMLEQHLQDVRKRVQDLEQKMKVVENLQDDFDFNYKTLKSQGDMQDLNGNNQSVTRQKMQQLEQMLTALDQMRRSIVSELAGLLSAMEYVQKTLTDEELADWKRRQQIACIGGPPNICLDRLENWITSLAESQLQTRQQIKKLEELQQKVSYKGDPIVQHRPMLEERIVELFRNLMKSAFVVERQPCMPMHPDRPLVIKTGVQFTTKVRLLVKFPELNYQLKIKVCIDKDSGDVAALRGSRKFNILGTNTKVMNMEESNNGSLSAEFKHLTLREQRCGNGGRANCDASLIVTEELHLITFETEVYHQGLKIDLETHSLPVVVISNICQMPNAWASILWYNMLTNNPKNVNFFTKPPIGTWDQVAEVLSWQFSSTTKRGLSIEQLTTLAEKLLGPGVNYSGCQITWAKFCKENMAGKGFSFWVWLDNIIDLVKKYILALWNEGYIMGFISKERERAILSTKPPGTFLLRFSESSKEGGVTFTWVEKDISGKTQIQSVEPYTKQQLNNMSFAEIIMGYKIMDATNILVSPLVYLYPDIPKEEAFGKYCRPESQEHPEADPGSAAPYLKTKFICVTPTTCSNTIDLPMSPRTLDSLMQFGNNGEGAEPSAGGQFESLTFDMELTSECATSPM
Chain of Paired box protein Pax-6 (Homo sapiens) (P26367 whole entry, looked up): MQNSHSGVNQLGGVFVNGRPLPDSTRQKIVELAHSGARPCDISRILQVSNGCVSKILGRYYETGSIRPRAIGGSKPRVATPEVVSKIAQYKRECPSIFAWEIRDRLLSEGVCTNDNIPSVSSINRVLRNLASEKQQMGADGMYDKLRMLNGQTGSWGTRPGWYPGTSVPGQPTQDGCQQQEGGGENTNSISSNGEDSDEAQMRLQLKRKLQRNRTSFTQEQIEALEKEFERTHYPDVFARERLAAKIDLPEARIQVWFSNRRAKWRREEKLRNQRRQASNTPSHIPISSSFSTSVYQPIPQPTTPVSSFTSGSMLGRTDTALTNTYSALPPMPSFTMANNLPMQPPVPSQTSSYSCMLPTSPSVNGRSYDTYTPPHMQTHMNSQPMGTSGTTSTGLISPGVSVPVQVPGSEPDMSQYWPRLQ
Chain of X-box-binding protein 1 (Homo sapiens) (P17861 whole entry, looked up): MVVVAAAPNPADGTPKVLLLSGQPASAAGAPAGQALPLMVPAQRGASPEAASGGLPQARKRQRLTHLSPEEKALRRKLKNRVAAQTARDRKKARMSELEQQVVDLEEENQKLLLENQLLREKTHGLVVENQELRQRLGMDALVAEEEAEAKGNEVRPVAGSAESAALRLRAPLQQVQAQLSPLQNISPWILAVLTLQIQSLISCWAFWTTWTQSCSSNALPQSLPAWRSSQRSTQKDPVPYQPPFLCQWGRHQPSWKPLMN
Chain of Nuclear receptor subfamily 1 group I member 3 (Homo sapiens) (Q14994 whole entry, looked up, the tested form may be a part): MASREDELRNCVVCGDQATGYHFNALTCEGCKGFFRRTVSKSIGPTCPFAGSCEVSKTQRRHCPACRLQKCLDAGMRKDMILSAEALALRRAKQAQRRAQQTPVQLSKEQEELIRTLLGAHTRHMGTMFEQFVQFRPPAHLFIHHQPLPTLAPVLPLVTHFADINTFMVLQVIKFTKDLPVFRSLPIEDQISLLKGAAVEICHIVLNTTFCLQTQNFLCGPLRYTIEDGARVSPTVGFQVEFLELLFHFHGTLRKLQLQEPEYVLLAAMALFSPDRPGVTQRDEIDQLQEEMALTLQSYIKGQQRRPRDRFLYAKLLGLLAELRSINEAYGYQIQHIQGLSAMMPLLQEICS
Chain of Transcription factor Sp1 (Homo sapiens) (P08047 whole entry, looked up): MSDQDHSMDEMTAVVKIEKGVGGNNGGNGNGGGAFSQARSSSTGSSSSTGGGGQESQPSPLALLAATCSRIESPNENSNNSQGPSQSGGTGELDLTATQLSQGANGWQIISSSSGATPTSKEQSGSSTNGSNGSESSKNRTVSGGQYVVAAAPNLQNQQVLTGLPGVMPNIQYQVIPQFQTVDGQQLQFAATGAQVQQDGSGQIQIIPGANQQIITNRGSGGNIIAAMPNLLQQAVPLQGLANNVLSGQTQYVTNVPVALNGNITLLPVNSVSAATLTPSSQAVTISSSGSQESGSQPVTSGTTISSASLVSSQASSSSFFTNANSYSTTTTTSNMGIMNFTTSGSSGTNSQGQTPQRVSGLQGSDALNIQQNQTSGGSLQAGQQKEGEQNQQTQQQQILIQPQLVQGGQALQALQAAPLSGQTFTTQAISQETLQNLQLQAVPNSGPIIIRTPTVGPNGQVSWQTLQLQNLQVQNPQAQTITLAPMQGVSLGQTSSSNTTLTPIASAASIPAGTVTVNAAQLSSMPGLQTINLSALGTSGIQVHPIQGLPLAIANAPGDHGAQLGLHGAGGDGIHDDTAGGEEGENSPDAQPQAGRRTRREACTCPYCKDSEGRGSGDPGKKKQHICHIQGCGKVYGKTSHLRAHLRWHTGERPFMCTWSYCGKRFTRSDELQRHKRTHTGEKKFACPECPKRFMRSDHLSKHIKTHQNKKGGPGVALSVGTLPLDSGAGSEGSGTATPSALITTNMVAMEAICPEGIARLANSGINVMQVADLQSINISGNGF
Chain of Estrogen receptor (Homo sapiens) (P03372 whole entry, looked up, the tested form may be a part): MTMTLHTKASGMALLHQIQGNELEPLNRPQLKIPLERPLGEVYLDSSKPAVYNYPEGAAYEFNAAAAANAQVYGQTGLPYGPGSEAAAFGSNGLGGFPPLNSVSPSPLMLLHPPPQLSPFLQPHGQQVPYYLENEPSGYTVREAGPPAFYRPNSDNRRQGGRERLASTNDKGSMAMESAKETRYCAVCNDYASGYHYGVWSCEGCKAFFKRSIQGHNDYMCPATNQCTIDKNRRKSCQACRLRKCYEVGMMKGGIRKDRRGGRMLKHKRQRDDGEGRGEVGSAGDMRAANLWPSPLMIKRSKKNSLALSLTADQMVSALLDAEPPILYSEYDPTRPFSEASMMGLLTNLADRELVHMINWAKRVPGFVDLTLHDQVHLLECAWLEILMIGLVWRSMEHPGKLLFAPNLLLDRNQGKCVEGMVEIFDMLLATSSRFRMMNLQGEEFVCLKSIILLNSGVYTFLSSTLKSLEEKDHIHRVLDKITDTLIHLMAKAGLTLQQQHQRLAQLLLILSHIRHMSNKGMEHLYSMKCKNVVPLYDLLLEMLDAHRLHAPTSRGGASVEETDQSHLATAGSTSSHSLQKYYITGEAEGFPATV
Chain of Estrogen-related receptor gamma (Homo sapiens) (P62508 whole entry, looked up, the tested form may be a part): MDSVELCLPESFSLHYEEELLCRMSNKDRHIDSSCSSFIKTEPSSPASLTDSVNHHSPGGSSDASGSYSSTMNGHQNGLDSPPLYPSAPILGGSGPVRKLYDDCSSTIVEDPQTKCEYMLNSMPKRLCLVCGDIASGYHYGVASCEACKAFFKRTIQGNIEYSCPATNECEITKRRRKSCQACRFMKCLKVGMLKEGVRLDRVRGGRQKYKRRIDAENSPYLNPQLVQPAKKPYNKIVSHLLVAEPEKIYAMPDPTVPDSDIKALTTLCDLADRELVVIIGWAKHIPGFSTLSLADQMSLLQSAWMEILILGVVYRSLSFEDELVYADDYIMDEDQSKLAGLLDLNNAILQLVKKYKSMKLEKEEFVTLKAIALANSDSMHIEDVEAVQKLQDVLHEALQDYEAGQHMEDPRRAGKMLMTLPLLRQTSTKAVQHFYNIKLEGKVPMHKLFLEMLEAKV
Chain of Steroid hormone receptor ERR1 (Homo sapiens) (P11474 whole entry, looked up, the tested form may be a part): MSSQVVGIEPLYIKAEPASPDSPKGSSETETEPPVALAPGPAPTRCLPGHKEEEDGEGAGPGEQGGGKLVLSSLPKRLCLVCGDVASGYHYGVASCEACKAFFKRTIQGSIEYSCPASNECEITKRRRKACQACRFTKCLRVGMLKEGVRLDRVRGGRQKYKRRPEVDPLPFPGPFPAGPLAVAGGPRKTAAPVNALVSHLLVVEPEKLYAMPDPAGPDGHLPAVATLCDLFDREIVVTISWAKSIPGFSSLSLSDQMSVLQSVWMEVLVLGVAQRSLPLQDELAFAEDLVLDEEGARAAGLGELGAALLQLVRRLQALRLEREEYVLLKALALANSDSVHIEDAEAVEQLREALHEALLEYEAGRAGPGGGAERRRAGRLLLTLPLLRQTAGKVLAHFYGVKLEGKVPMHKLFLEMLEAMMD

On to `CCOc1cccc(-n2cc(C(=O)N3CCN(c4cc(C(=O)O)c5ccccc5c4)CC3)nc2-c2ccc(C)cc2)c1`, for which the AC50 in [1] was 33 µM (active); in experiment [2] it was 41.4 µM (active); in experiment [3], 28.3 µM (active); in experiment [4] it was 26.1 µM (active); in experiment [7], 3.92 µM (active); in [10], 22.3 µM (active). The figures for the AC50 in experiment [12] and in experiment [13] were 151 µM (active) and 27.2 µM (active), respectively. The result in experiment [5], in [6], in [8], in [9], in experiment [11] and in experiment [14] was inactive. For the same compound, the compound was classed as inactive in experiment [15] and in [16].
Turning to `O=c1n(CC2CO2)c(=O)n(CC2CO2)c(=O)n1CC1CO1` (configuration not stated), the AC50 in experiment [1] was 59.6 µM (active); in experiment [2], 21.3 µM (active); in experiment [4], 65.3 µM (active); in experiment [5] it was 65.2 µM (active); in experiment [13], 100 µM (active); in experiment [14], 74.9 µM (active). Further, the call in [3], in experiment [7], in [8], in experiment [9], in experiment [10] and in experiment [11] was inactive. Also, the call in experiment [12], in experiment [17] and in experiment [18] was inactive.
Turning to `CCNc1ccccc1`, the outcome in [1], in experiment [3], in experiment [4], in experiment [5], in experiment [7] and in experiment [8] was inactive. In addition, the compound was classed as inactive in experiment [9], in experiment [10], in experiment [11], in experiment [12], in experiment [13] and in [17]. In addition, the result in experiment [14] and in [16] was inactive. In experiment [2], the AC50 was 35.5 µM (active).
On to `CC[C@H]1CC[C@H](NCc2cc3c(cc2OC)[C@H]2C[C@H]2C(=O)N3C)[C@H](c2ccccc2)N1`, for which the outcome in [1], in experiment [4], in [5], in experiment [8], in [9] and in [11] was inactive. Further, the result in [12], in [18], in [19] and in [20] was inactive. For the same compound, the AC50 in experiment [3] was 75.6 µM (active); in experiment [6] it was 47.5 µM (active); in experiment [7], 36.6 µM (active); in [10], 100 µM (active); in experiment [13], 33.2 µM (active); in [14], 96.6 µM (active).

As a reminder, the AC50 is the concentration giving half of the maximal activity seen.
